TCR activator: Activators of T cell receptors: qHTS campaign | primary human leukocytes, anti-CD3, IL-2 HTRF, 48 h | Potency, µM (top dose mostly 9.22 µM), for inactives: at the top dose activation of IL-2 secretion, actives largely listed as activators | 330,000 tested, under 10 active | AID 504894, 2011; note: % of control where 0% means no effect
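1) Mix primary human leukocytes, a-CD3 beads and compound. 2) Incubate 48 hr. 3) Add HTRF IL-2 reagents (a-IL-2-K, a-IL-2-d2).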
ClpP mod: qHTS Assay for Activators of ClpP | purified B. subtilis ClpP, FRET peptide cleavage, 20 min | hit rate 1.9% among 340,000 | ATP-dependent Clp protease proteolytic subunit (Bacillus subtilis (strain 168)), P80244 | Potency, µM (top dose mostly 57.5 µM), for the others: at the highest dose activity change, negative = active; active = well fitted falling curve with a large enough effect; inconclusive = small, poorly fitted or top-dose-only effect; inactive = no such curve, though single readings can be large or run the other way; note: potency is the fitted concentration of half-maximal effect; the source files actives as falling curves though it sought activators and does not explain the sign; nearly all actives have a fitted effect of over 65% in size
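Buffer: 100 mM Tris/HCl pH8, 100 mM KCl, 0.05% low protease BSA, 2.5% glycerol, 0.01% Tween-20. ClpP 10 microg/mL final; 20 min RT; delta FRET normalized to ADEP and DMSO controls.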
A549 viability: Nrf2 qHTS screen for inhibitors: counterscreen for cytotoxicity; hit rate 0.16% among 390,000; Potency, µM (doses to about 46 µM), without a hit: at the top dose activity change, negative = cytotoxicity, usual class: inhibitors; AID 504648, 2011; A549 ARE-Fluc cells, CellTiter-Fluor viability, 18-24 h; note: potency is the fitted concentration of half-maximal effect; % is set by controls: 0 for no effect and ±100 for the full control effect
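A549 ARE-Fluc cells in 5% FBS OPTI-MEM, 5000 cells/well, rested 2 h then exposed to compounds in concentration-response for 18-24 h at 37 °C. Viability by CellTiter-Fluor fluorescence (Ex 405/Em 525) after 30 min; luciferase luminescence (BugLite, 15 min, RT) read afterwards.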
Nrf2 block: Nrf2 qHTS screen for inhibitors. A549 ARE-Fluc reporter, luciferase luminescence, 18-24 h. Potency, µM (titrated, usually from 46 µM), without a hit: top-dose activity change, negative = inhibition, most hits filed as inhibitors. hit rate 2.1% among 360,000; note: potency is the fitted concentration of half-maximal effect; % is set by controls: 0 for no effect and ±100 for the full control effect; nearly all actives have a fitted effect of over 60% in size
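Reporter: ARE-Fluc in A549. Exposure: 18-24 h, 37 °C, 5% CO2, 5% FBS OPTI-MEM. Readouts: fluorescent cytotoxicity (CellTiter-Fluor), then luminescent Nrf2 signal after BugLite.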
miR-21 act: qHTS Assay for Modulators of miRNAs and/orActivators of miR-21; HeLa miR-21 FLuc reporter, luciferase, 48 h; Potency, µM (titrated, usually from 38.3 µM), without a hit: at the highest dose activity change, positive = activation, most hits filed as activators; 340,000 tested, under 10 active;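 note: % of control where 0% means no effect; miR-21 action dims this reporter so a rising signal means less miR-21 action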
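Using DMEM plus 10% FBS, HeLa miR-21-FLuc cells are incubated with test compounds (final up to about 40uM) for 48 hours; firefly luciferase signal is then imaged following reagent-mediated lysis.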
Nrf2 ARE act: qHTS of Nrf2 Activators; AREc32 ARE-luciferase reporter (MCF7-derived line), luminescence, 24 h; Potency, µM (highest dose often 46.1 µM), without a hit: at the highest dose activation, most hits filed as activators; hit rate 0.31% among 410,000; note: potency is the fitted concentration of half-maximal effect; % of control where 0% means no effect; nearly all actives have a fitted effect of over 65% in size
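Luciferase luminescence (Steady-Glo, 30 min at room temperature) served as the read-out of ARE activation in AREc32 cells treated with compounds for 24 hr at 37 deg C.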
* marks the source's active call; other numbers are inactive results; ? = inconclusive; · = no result shown; [ ] = dose if it differs, or a comment. Only some compounds are listed: those with a hit (about 3.7% of all), similar ones and a draw of the others. Unless noted, calls come from the whole dose curve; as a rule, active = well fitted curve in the direction sought with a large enough effect; inconclusive = small, poorly fitted or top-dose-only effect, or another doubt; inactive = no such curve, though single readings can be large; an effect the other way counts as inactive or inconclusive.

SMILES	TCR activator	ClpP mod	A549 viability	Nrf2 block	miR-21 act	Nrf2 ARE act
Cc1oc(-c2cc(F)ccc2F)nc1CN1CCC(C(=O)N2CCOCC2)CC1	3%	-2%	-7%	9%	0%	1%
CN(C)CCCNc1nc2cc(-c3ccc(F)cc3)sc2c(=O)n1C	·	-22%	·	·	·	9%
COc1cc(OC)cc(C(=O)NNC(=O)CCc2ccccc2)c1	-6%	-3%	0%	-10%	-5%	3%
CCOc1cccc(C2C=C(c3ccc4c(c3)OCO4)NC(c3ccccc3Cl)N2)c1O (configuration not stated)	·	2%	0%	15%	·	·
Cn1c(=O)oc2cc(S(=O)(=O)Nc3cccc(F)c3)ccc21	10%[46.1 µM]	-3%	6%	6%	-4%	0%
CC(C)(C)c1ccc(-c2noc(CCC(=O)Nc3cccnc3)n2)cc1	-3%	-2%	-2%	0.26µM*	?	-2%
COc1ccc(C)cc1S(=O)(=O)N1CCCC(C(=O)N2CCN(c3ccccc3)CC2)C1 (configuration not stated)	2%	-1%	1%	26µM*	24%	-1%
O=c1[nH]c2cc3c(cc2cc1C(c1nnnn1CC1CCCO1)N1CCCCCC1)OCO3 (configuration not stated)	-11%[46.1 µM]	·	·	·	-11%	·
Cc1ccc(-n2ncc3c(NCc4cccnc4)ncnc32)c(C)c1	1%	-24%	-13%	9.2µM*	-1%	0%
O=C(/C=C/c1cccc([N+](=O)[O-])c1)c1cccs1	-1%[46.1 µM]	·	2%	?	-12%	16µM*
O=C(COc1ccc2ccc(=O)oc2c1)NC1CCCCC1	3%	10µM*	8%	-12%	·	4%
CC(=O)N1CCc2cc(S(=O)(=O)N3CCN(S(=O)(=O)c4c(F)cccc4F)CC3)ccc21	·	·	0%	-17%	·	·
COc1ccc(-c2[nH]n(-c3ccc([N+](=O)[O-])cc3)c(=O)c2C=NCc2ccc(F)cc2)cc1	-3%[46.1 µM]	-1%	-1%	-20%	-2%	-1%
O=C(CCC1N=C2c3ccccc3N=C(SCc3cccc(Cl)c3)N2C1=O)NCc1ccco1 (configuration not stated)	-1%	35µM*	-13%	-27%	4%	0%
Cc1ccc(-c2nc3cc(NC(=O)C(C)C)ccc3o2)cc1	3%	14µM*	-5%	?	-57%	3%
COc1ccc(CN2C(=O)C(CC(=O)NCCCN(C)C)CC(C(=O)N(C)C)=C2C)cc1 (configuration not stated)	·	2%	·	·	·	0%
COC(=O)NNC(=O)c1ccc(Cl)cc1Cl	2%[46.1 µM]	1%	-11%	7%	-8%	0%
O=C(Nc1ccc(-c2cc(C(F)(F)F)nn2-c2ccccc2)cc1)c1cccc(F)c1	·	?	?	13µM*	?	0%
C=Cc1cc2c(s1)c1cnn(Cc3ccccc3F)c(=O)c1n2C	·	·	-5%	-4%	·	·
Cc1ccc(CSC2=Nc3ccccc3C3=NC(=O)CN23)cc1	0%	3%	-11%	-3%	-37%	5%
CC(C)(C)NC(=O)c1cccc(NC(=O)Cc2cccs2)c1	-8%	35µM*	11%	-1%	-11%	-1%
O=C(C=Cc1cccs1)c1cccs1	1%	·	0%	1%	·	22µM*
COc1ccc(N=Nc2ccc(O)c3ncccc23)cc1	13%	1%	?	12µM*	0%	?
COCCCc1cc(F)c(S(=O)(=O)N2CCN(S(=O)(=O)c3ccc4c(c3)OCCO4)CC2)cc1F	·	·	1%	-23%	·	·
O=C1c2ccccc2C(=O)N1c1cnc2ccccc2c1	·	·	10%	10%	·	·
CN1CCOc2ccc(S(=O)(=O)N3CCN(S(=O)(=O)c4c(F)cccc4F)CC3)cc21	·	·	3%	0%	·	·
COC(=O)[C@]1(C)CCC[C@@]2(C)C3CC[C@]4(OC(C)=O)C[C@@]3(CCC21)CC4=O (some centres not stated)	-5%	-4%	4%	?	·	1%

Assay outcomes from PubChem.
